# Screening results deposited in PubChem by National Center for Advancing Translational Sciences (NCATS).
# HT1080-NT tox = kills 2HG-producing HT-1080-NT fibrosarcoma cells; HT-1080-NT fibrosarcoma viability, CellTiter-Glo ATP luminescence, 48 h; Potency, µM (titrated, usually from 46.1 µM), inactives show at the top dose activity, negative = less viability, hits mostly cytotoxic; 1.6% of 360,000 active; AID 686970;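 note: NT is the 2HG producing partner of a matched IDH1 knockdown line; 0% = DMSO-treated cells and -100% = media-only wells without cells; nearly all actives have a fitted effect of over 55% in size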
#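 Luminescent CellTiter-Glo readout after 48 hours of compound exposure at 37 degrees C defined viability of HT-1080-NT cells. Activity was normalized to DMSO wells and cell-free media wells; concentration-response curves were fitted and assigned curve classes.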
# DT40 TDP1 no CPT = qHTS for Inhibitors of human tyrosyl-DNA phosphodiesterase 1 (TDP1): qHTS in cells in absence of CPT; DT40 Tdp1-/- hTDP1 cells, no CPT, ATP luminescence, 48 h; Potency, µM (titrated, usually from 46.2 µM), without a hit: at the top dose activity change, negative = growth inhibition, hits mostly inhibitors; 15% of 420,000 active; note: nearly all actives have a fitted effect of over 55% in size
#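 No-CPT arm: Tdp1-/-;hTDP1 DT40 cells (400/well) plus compounds, incubated ≥48 hr at 37 °C. Readout CellTiter-Glo luminescence.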
# KB-3-1 tox = kills parental KB-3-1 adenocarcinoma cells. Potency, µM (titrated, usually from 46.1 µM), usual class: cytotoxic. AID 1347075. KB-3-1 viability, CellTiter-Glo ATP luminescence, 72 h. 1.4% of 400,000 active; note: nearly all actives have a fitted effect of over 60% in size
#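 Cytotoxicity measured as CellTiter-Glo luminescence after 72 h at 37 C. Compound titrations were pinned onto drug-naive KB-3-1 parental adenocarcinoma cells grown in DMEM with 10% FBS, and normalized data fitted to concentration-response curves.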
# HT1080 IDH1KD tx = toxicity to HT-1080 IDH1 knockdown cells (counter line). HT-1080 IDH1 knockdown viability, ATP luminescence, 48 h. Potency, µM (doses to about 46.1 µM), inactives show at the highest dose activity, negative = toxicity, hits mostly cytotoxic. AID 686971. 2% of 360,000 active;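 note: 0% = DMSO wells and -100% = cell-free medium wells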
#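 Using the IDH1-knockdown HT-1080 line run in the same batch and compound series as the NT line, viability after 48 h at 37 °C was determined by CellTiter-Glo luminescence and expressed as % activity.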
# KB-V1 cytotox = KB-V1 MDR subline cytotoxicity; 3.4% of 400,000 active; Potency, µM (highest dose often 46.1 µM), actives largely listed as cytotoxic; KB-V1 MDR cells viability, CellTiter-Glo, 72 h; note: nearly all actives have a fitted effect of over 60% in size
#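 KB-V1 cells (P-gp-expressing MDR subline of KB-3-1) in phenol-red-free DMEM with 10% FBS were exposed to library compounds over a concentration series for 72 h at 37 degrees C. Viability read by CellTiter-Glo luminescence; concentration-effect curves fitted after normalization.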
# DT40 TDP1 CPT = growth inhibition of DT40 Tdp1-/-;hTDP1 cells with camptothecin (screen for TDP1 inhibitors). 12% of 420,000 active. chicken DT40 Tdp1-/-;hTDP1 cells + 20 nM CPT, ATP luminescence, 48 h. Potency, µM (titrated, usually from 46.2 µM), for the others: at the top dose activity change, negative = growth inhibition, hits mostly inhibitors; note: nearly all actives have a fitted effect of over 55% in size
#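 Chicken DT40 Tdp1-/- cells stably complemented with human TDP1 were seeded at 400 cells/well in medium containing 20 nM camptothecin, exposed to pin-transferred compounds, and grown at 37 °C for at least 48 hr. Viability was read as ATP luminescence.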
# * hit, by the source's call; i = inactive; ? = inconclusive; . = no result shown; [ ] = remark or other dose. Most compounds without a hit are left out; they make up all but 19% or so of the library. Calls come from the whole dose curve; as a rule, active = well fitted curve in the direction sought with a large enough effect; inconclusive = small, poorly fitted or top-dose-only effect, or another doubt; inactive = no such curve, though single readings can be large; an effect the other way counts as inactive or inconclusive. Unless noted, % is set by controls: 0 for no effect and ±100 for the full control effect; potency is the fitted concentration of half-maximal effect.
SMILES,HT1080-NT tox,DT40 TDP1 no CPT,KB-3-1 tox,HT1080 IDH1KD tx,KB-V1 cytotox,DT40 TDP1 CPT
OC(CN1CCCCC1)c1ccc(Br)cc1 (stereo unspecified),-1%,-8%,i,-4%,i,-18%
CCn1c(=O)c(C(=O)NCc2ccc(OC)cc2)c(O)c2ccccc21,2%,23µM*,i,-9%,i,23µM*
CC[C@]12c3[nH]c4cc(-c5ccco5)ccc4c3CCN1C(=O)[C@@H](CC(=O)NCCCn1ccnc1)C[C@@H]2C(=O)N1CCN(C(=O)c2ccco2)CC1,0%,2%,i,-2%,i,1%
COc1ccccc1C1CC(=O)NC(C)=C1C(=O)OC(C)C (stereo unspecified),7%,13µM*,i,1%,?,?
COc1cc(OC)cc(C(=O)NCC2Cc3cccc(-c4nc(C)cnc4C)c3O2)c1 (stereo unspecified),.,-13%,.,.,.,-3%[9.04 µM]
COc1cccc(C(=O)N2c3ccccc3Sc3ccccc32)c1,-4%,16µM*,?,?,?,12µM*
CCC1COCCS(=O)(=O)N1Cc1ccc(C)cc1 (stereo unspecified),22%,-5%,i,16%,i,?
CSc1ccccc1OCc1cc(C(=O)NCC(C)Oc2cccnc2)no1 (stereo unspecified),-10%,16µM*,i,-5%,?,?
C=CCOC(=O)C1=C(C)OC(N)=C(C#N)C1c1ccc2c(c1)OCO2 (stereo unspecified),2%,16µM*,i,6%,i,26µM*
Cc1cc(C)c2c(c1)C(=O)/C(=C/c1ccc(C(=O)O)cc1)CC2,-11%,-15%,i,-25%,i,-16%
COc1cc(CNn2c(C)n[nH]c2=S)cc(Br)c1OCc1ccc(F)cc1,-4%,-2%,i,-22%,i,2%
COc1cc2ccc(-c3ccc4ccccc4n3)cc2cc1OC,-9%,6.5µM*,?,0%,?,?
CC(=O)c1cccc(NC(=O)c2nc3ccccc3n(C)c2=O)c1,.,10µM*,?,.,?,15µM*
CCN(CC)c1ncnc2c1ncn2[C@H]1CN(Cc2ccc(Cl)cc2)C[C@@H](CO)O1,-19%,16µM*,i,-19%,?,29µM*
CCn1c(/C=C/c2cc(Br)ccc2O)nc2ccccc2c1=O,-18%,?,?,-23%,i,?
O=C(CSc1c2c(nc3ccc(Cl)cc13)CCCC2)N1CCN(c2ccc(Cl)cc2)CC1,.,16µM*,.,.,.,12µM*
CC(C)c1ccc(NC(=O)C2CC(=O)Nc3nc4ccccc4n32)cc1 (stereo unspecified),0%,15%,i,7%,i,1%
Cn1ncc([N+](=O)[O-])c1C(=O)Nc1ccc(Cl)cc1,-3%,17%,i,-3%,i,-10%
COc1ccccc1CNc1nc(NCc2ccc(NC(C)=O)cc2)c2sccc2n1,?,-29%,?,?,i,?
CCc1ccc(-n2cc(-c3ccc([N+](=O)[O-])cc3)[nH]c2=S)cc1,0%,-5%,i,-8%,i,3%
COc1cc(CN2C(=O)C(C)ON=C2c2ccccc2F)cc(OC)c1 (stereo unspecified),3%,?,i,10%,i,?
CCOc1ccc2nc(NC(=O)C3=NN(c4ccccc4)C(=O)CC3)sc2c1,-2%,26µM*,i,-1%,i,?
Cc1ccc(C)c(NC(=O)CN(C)C(=O)CC2OC(=O)c3ccccc32)c1 (stereo unspecified),0%,0%,.,-3%,.,?
Cc1ccccc1OCCCn1c(CCNC(=O)C2CCCCC2)nc2ccccc21,.,16µM*,.,.,.,13µM*
Cc1cc(C)cc(NC(=O)CCn2c(=O)c3cccn3c3ccccc32)c1,-18%,8.2µM*,9.2µM*,?,?,5.8µM*
SMILES,HT1080-NT tox,DT40 TDP1 no CPT,KB-3-1 tox,HT1080 IDH1KD tx,KB-V1 cytotox,DT40 TDP1 CPT
O=c1c(-c2ccccc2)nc2ccccc2n1C(c1ccccc1)c1nc2ccccc2[nH]1 (stereo unspecified),-4%,-19%,i,-10%,i,-25%
CCOC(=O)c1cc(C)n(-c2ccc(OC)c(OC)c2)c1C,-5%,18µM*,i,-13%,i,?
COc1ccc(CCNC(=O)c2cc(=O)c3cc(C)c(C)cc3o2)cc1OC,.,7.3µM*,?,.,?,-30%
COc1ccc(NC(=O)CSc2ccccn2)cc1OC,6%,-2%,i,3%,i,-6%
Nc1cc2sc(-c3ccc(C(=O)O)cc3)nc2cc1Cl,?,?,?,?,?,8.2µM*
CC1(C(=O)Nc2ccc3c(c2)OCO3)CCN1Cc1cccc2c1OCO2 (stereo unspecified),-19%,?,?,-7%,?,?
c1cc2cc(CNc3nc(NCC4CC4)nc4ccsc34)ccc2o1,?,?,i,13µM*,?,16µM*
Cc1ccc(C)c(NC(=O)c2ccccc2NS(=O)(=O)c2cc([N+](=O)[O-])ccc2C)c1,10µM*,4.1µM*,21µM*,13µM*,i,3.3µM*
CC(C)(C)c1ccc(C(=O)NC(Cc2c[nH]c3ccccc23)C(=O)OCC(=O)c2ccccc2)cc1 (stereo unspecified),.,-20%,i,.,i,-27%
COc1cccc(NC(=O)c2ccnc(N3CCC(C(=O)NCc4cc(OC)ccc4OC)CC3)c2)c1,-2%,16µM*,i,2%,i,23µM*
CCOc1ccc2ncc3c(-c4ccccc4)nn(CC(=O)Nc4cccc(F)c4)c3c2c1,.,-11%,i,.,i,-7%
COC(=O)[C@]12CCCCC=C1N(Cc1cccc3ccccc13)C(=O)[C@H](CC(=O)N1CCCC1)C2,?,21µM*,?,?,i,?
O=C(COc1coc(CN2CCc3ccccc32)cc1=O)N1CCCCC1,1%,1%,i,-4%,i,8%
CCCOc1ccc(/C=C/C(=O)Nc2ccc([N+](=O)[O-])cc2)cc1,13µM*,21µM*,7.3µM*,-4%,26µM*,18µM*
Cc1ccc(C(C)C)c(OCCSc2nc(-c3ccccc3F)nc3cc(=O)[nH]n23)c1,.,?,?,.,i,?
CCCCNC(=O)c1nn(-c2ccc(C)cc2)c(=O)c2c1c1ccccc1n2C,.,2.6µM*,i,.,i,8.2µM*
Cc1ccccc1C(=O)O[C@H]1[C@H](Cc2ccccc2)NS(=O)(=O)[C@H]2CC3C=C[C@]12O3,0%,20µM*,i,-7%,?,?
CCc1ccccc1NC(=O)C1CCCN(S(=O)(=O)c2cccc3nsnc23)C1 (stereo unspecified),.,?,i,.,i,?
